Screens as filed in PubChem.
HCV inhibitor: HCV inhibition | Huh7.5.1 HCVcc-Cre infection, luciferase reporter, 44 h | Potency, µM (titrated, usually from 41.8 µM), inactives show top-dose activity change, negative = inhibition, usual class: inhibitors | actives 3.4% (n = 340,000) | AID 651820; also: potency is read from the fitted curve at half-maximal effect
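Antiviral activity was scored by luciferase reporter output from cells infected with HCVcc-Cre (~0.5 moi) in presence of compound, 44 h infection period, cells seeded 1,000/well 4 h prior.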
Pf growth 96h: P. falciparum growth inhibition at 96 hour, primary screen for plastid delayed-death inhibitors; P. falciparum luciferase reporter growth, 96 h; Potency, µM (top dose mostly 28.7 µM), inactives show top-dose activity change, negative = inhibition, most hits filed as inhibitors; actives 6.9% (n = 320,000); AID 504834; also: potency is read from the fitted curve at half-maximal effect
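Delayed-death screen, second-generation endpoint: infected erythrocytes, 2% hematocrit, 0.05% parasitemia final; 96 hours at 37 C, 5% CO2; luciferase detection reagent; luminescence decrease equals reduced growth.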
Marburg entry inh: blocks Marburg virus binding to or entry into cells. Marburg virus pseudotyped entry inhibition, cell reporter. Potency, µM (highest dose often 37.8 µM), inactives show at the top dose activity change, negative = inhibition, actives largely listed as inhibitors. actives 1.8% (n = 300,000). AID 540276; calls by dose curve; tested in HEK293 cells; also: potency is read from the fitted curve at half-maximal effect
Pf growth 48h: P. falciparum growth inhibition at 48 hours (one generation); P. falciparum luciferase growth in erythrocytes, 48 h; Potency, µM (doses to about 28.7 µM), for the others: at the top dose activity change, negative = inhibition, most hits filed as inhibitors; actives 5.9% (n = 310,000); AID 504832; also: potency is read from the fitted curve at half-maximal effect
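Firefly luciferase activity from engineered P. falciparum reports growth; inhibitors lower the luminescent signal. Cultures contained 2% hematocrit erythrocytes at 0.1% final parasitemia.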
LASV entry inh: inhibitors of Lassa virus binding or cell entry | Potency, µM (highest dose often 37.9 µM), inactives show at the top dose activity change, negative = inhibition, usual class: inhibitors | actives 1.2% (n = 300,000) | Lassa virus pseudotype entry inhibition, cell reporter; calls by dose curve; tested in HEK293 cells; also: potency is read from the fitted curve at half-maximal effect; nearly all actives have a fitted effect of over 50% in size
HCMV antiviral: inhibitors of human cytomegalovirus; AID 1259415; HFF cells, HCMV-luciferase reporter, 72 h; active compounds read low; actives 4.5% (n = 410,000); activity change, negative = inhibition, % at 57.5 µM; in the data active = activity change below about -60%; inconclusive = no clear call, values can overlap the other calls; inactive = above about -39%
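Inhibition of viral replication was scored as loss of reporter luminescence in HFFs infected with HCMV-luciferase (MOI 1 PFU/cell) for 72 h; compounds tested at 2 doses, normalized to buffer and Salinomycin controls.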
Starred values were filed as active, the others as inactive; ? = inconclusive; . = not tested or not shown; [ ] = another dose, or the depositor's remark. Compounds with a hit are over-represented: about 14% of the library has one in this group of screens. Unless noted, calls follow the shape of the dose curve; as a rule, active = well fitted inhibition curve with a large enough effect; inconclusive = small, poorly fitted or top-dose-only effect, or another doubt; inactive = no such curve, though single readings can be large or run the other way. % is scaled to controls: 0 for no effect and ±100 for the full control effect.

SMILES | HCV inhibitor | Pf growth 96h | Marburg entry inh | Pf growth 48h | LASV entry inh | HCMV antiviral
O=C(CNC(=O)c1ccc(Cl)cc1)OCc1cc(=O)n2nc(C3CC3)sc2n1 | . | . | . | . | 19%[46.1 µM] | 26
Cc1ccc(CSc2nc(-c3ccc(C(C)(C)C)cc3)nc3cc(=O)[nH]n23)cc1 | . | . | . | . | 12%[46.1 µM] | -105*
COc1ccc(S(=O)(=O)N2CCOCC2)cc1NC(=O)CN1CCC(Cc2ccccc2)CC1 | 10µM* | 4.7µM* | ? | 12µM* | 10µM* | -66*
O=C(COC(=O)c1ccc(O)cc1O)Nc1ccc2ccccc2c1 | ? | 40% | . | 38% | . | 10
CCCCCC(=O)N1C[C@H](O)[C@@H](n2cc(-c3ccc(F)cc3)nn2)C[C@@H]1c1ccc(OC)cc1 | . | . | . | . | . | -3
Cc1ccc(NC(=O)CSc2nc(-c3ccco3)nc3cc(=O)[nH]n23)cc1 | . | . | . | . | 19%[46.1 µM] | -19
Cc1ccc(NC(=O)CN2C(=O)c3ccccc3Sc3ncccc32)c(C)c1 | . | . | . | . | -1%[46.1 µM] | -5
CC(C)c1ccc(C2=C(O)c3ccccc3C(=O)C2=O)cc1 | 4% | 164% | ? | 1.5µM* | 15% | -22
CC1=CC(C)(C)NC(=S)N1c1cccc2ccccc12 | 26% | 31% | -13% | -18% | -1% | -100*
CCOC(=O)c1ccc(/C=C2/C=C(c3ccccc3)N(c3ccc(Cl)c(C(=O)O)c3)C2=O)cc1 | ? | 13µM* | ? | ? | ? | 4
CCCNC(=O)OC[C@@H]1O[C@H](CCO/N=C\c2ccc(C(=O)N3[C@H](c4ccc(C)cc4)[C@@H](C)CC[C@H]3C(=O)OC)cc2)C=C[C@@H]1Oc1ccc(OC)cc1 | . | . | -28%[14.2 µM] | . | . | .
CCOC(=O)CSC1=Nc2ccccc2C2=NC(CCC(=O)NCc3ccc(OC)cc3)C(=O)N12 (configuration not stated) | . | . | . | . | 15%[46.1 µM] | 9
CCOc1ccccc1NC(=O)c1nc(S(=O)(=O)Cc2cccc(C)c2)ncc1Cl | 2.8µM* | -28% | -6%[46.1 µM] | 25% | 2%[46.1 µM] | -113*
CC(C)(C)c1ccc(-c2nnc(-c3ccccc3NC(=O)c3cccc(C(F)(F)F)c3)o2)cc1 | . | . | -4%[46.1 µM] | . | 5%[46.1 µM] | 3
O=[N+]([O-])c1cccc(-c2c(-c3ccccc3)ncc3ccc(F)cc23)c1 | -21% | 4.7µM* | . | -8% | . | -21
COc1ccc(Nc2nnc(-c3ccc(C(N)=O)cc3)c3ccccc23)cc1 | 3% | ? | -6% | ? | -21% | -25
Cc1cc(Br)c2nc(-c3ccc(Cl)cc3)c(Cc3cccc(Cl)c3)n2c1 | . | . | . | . | . | 25
Cc1ccc(S(=O)(=O)N2CCN(c3ccc(C(=O)N4CCOCC4)cc3[N+](=O)[O-])CC2)cc1 | -11% | 10µM* | -43% | -21% | -20% | ?
O=C(CN1CCC(n2nnc3cc(C(F)(F)F)ccc32)CC1)NCc1cccs1 | -19% | 139% | 2.2µM* | ? | ? | -12
CCOC(=O)c1cc(C#N)c(C)nc1N(CC)CC | ? | 0% | -19%[46.1 µM] | 28% | 5.6µM* | 10
CC(NC(=O)C1CCCC1)c1ccccc1 (configuration not stated) | 5% | . | 1%[46.1 µM] | . | 28%[46.1 µM] | -12
Cc1cccc(C)c1NC(=O)C(c1cccs1)N(Cc1ccco1)C(=O)Cn1nnc2ccccc21 (configuration not stated) | 0% | . | ? | 6.6µM* | -4% | ?
COc1ccc(C(=O)C2CCCN(C(=O)CSC)C2)cc1OC (configuration not stated) | -7% | 13µM* | . | 19% | . | 90
